# Measured values: the supplement of paper PMC12282887
# ± gives the standard deviation of the averaged measurements.
# How the values were obtained:
# Experiment in all cases: promoter activity interaction Z-score (Lux/OD deviation from empty-vector control); higher = stronger promoter induction by the compound
# [1] = test system: E. coli BW25113 acrABp lux reporter
# In short: (§1)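 E. coli BW25113, as wild type or one of three single-gene deletion strains, carried low-copy luxCDABE promoter reporters and grew in 40 µl LB Lennox in 384-well plates at 37°C, with OD600 and luminescence read every 30 min for 12 h. Each compound was run at four 1:2 dilutions in biological duplicates, integration spanned 0–8 h for wild type and 1–9 h for deletion strains, and wells under 10% of the median growth value were dropped. The score is the Z-transformed residual of growth-normalised luminescence fitted against a control.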
# [2] = test system: E. coli BW25113 micFp lux reporter
# In short: as §1
# [3] = test system: E. coli BW25113 ompFp lux reporter
# In short: as §1
# [4] = test system: E. coli BW25113 robp lux reporter
# In short: as §1
# [5] = test system: E. coli BW25113 soxSp lux reporter
# In short: as §1
# [6] = test system: E. coli BW25113 tolCp lux reporter
# In short: as §1
# [7] = 28.4 µg/ml, genetic background: wild type
# [8] = 28.4 µg/ml, genetic background: ΔmarA
# [9] = 28.4 µg/ml, genetic background: Δrob
# [10] = 28.4 µg/ml, genetic background: ΔsoxS
# [11] = 56.8 µg/ml, genetic background: wild type
# [12] = 56.8 µg/ml, genetic background: ΔmarA
# [13] = 56.8 µg/ml, genetic background: Δrob
# [14] = 56.8 µg/ml, genetic background: ΔsoxS
# [15] = 113.7 µg/ml, genetic background: wild type
# [16] = 113.7 µg/ml, genetic background: ΔmarA
# [17] = 113.7 µg/ml, genetic background: Δrob
# [18] = 113.7 µg/ml, genetic background: ΔsoxS
# [19] = 227.3 µg/ml, genetic background: wild type
# [20] = 227.3 µg/ml, genetic background: ΔmarA
# [21] = 227.3 µg/ml, genetic background: Δrob
# [22] = 227.3 µg/ml, genetic background: ΔsoxS
# [23] = 4.8 µg/ml, genetic background: wild type
# [24] = 4.8 µg/ml, genetic background: ΔmarA
# [25] = 4.8 µg/ml, genetic background: Δrob
# [26] = 4.8 µg/ml, genetic background: ΔsoxS
# [27] = 9.5 µg/ml, genetic background: wild type
# [28] = 9.5 µg/ml, genetic background: ΔmarA
# [29] = 9.5 µg/ml, genetic background: Δrob
# [30] = 9.5 µg/ml, genetic background: ΔsoxS
# [31] = 19 µg/ml, genetic background: wild type
# [32] = 19 µg/ml, genetic background: ΔmarA
# [33] = 19 µg/ml, genetic background: Δrob
# [34] = 19 µg/ml, genetic background: ΔsoxS
# [35] = 38.1 µg/ml, genetic background: wild type
# [36] = 38.1 µg/ml, genetic background: ΔmarA
smiles,measurement,setting,value
COc1ccc(CCN(C)CCCC(C#N)(c2ccc(OC)c(OC)c2)C(C)C)cc1OC (stereo unspecified) [Verapamil],promoter activity interaction Z-score,[1]; [7],-0.0103 ± 0.0068
same,promoter activity interaction Z-score,[1]; [8],0.651 ± 0.14
same,promoter activity interaction Z-score,[1]; [9],-0.17 ± 0.16
same,promoter activity interaction Z-score,[1]; [10],-0.0848 ± 0.7
same,promoter activity interaction Z-score,[1]; [11],0.383 ± 0.58
same,promoter activity interaction Z-score,[1]; [12],0.649 ± 0.29
same,promoter activity interaction Z-score,[1]; [13],0.236 ± 0.12
same,promoter activity interaction Z-score,[1]; [14],-0.365 ± 0.9
same,promoter activity interaction Z-score,[1]; [15],0.623 ± 0.79
same,promoter activity interaction Z-score,[1]; [16],2.27 ± 1.4
same,promoter activity interaction Z-score,[1]; [17],0.0537 ± 0.02
same,promoter activity interaction Z-score,[1]; [18],-0.0861 ± 0.73
same,promoter activity interaction Z-score,[1]; [19],0.502 ± 0.14
same,promoter activity interaction Z-score,[1]; [20],2.09 ± 0.52
same,promoter activity interaction Z-score,[1]; [21],0.279 ± 0.19
same,promoter activity interaction Z-score,[1]; [22],0.136 ± 0.55
same,promoter activity interaction Z-score,[2]; [7],0.174 ± 0.55
same,promoter activity interaction Z-score,[2]; [8],0.00711 ± 0.17
same,promoter activity interaction Z-score,[2]; [9],0.232 ± 0.1
same,promoter activity interaction Z-score,[2]; [10],-0.114 ± 0.26
same,promoter activity interaction Z-score,[2]; [11],0.0628 ± 0.15
same,promoter activity interaction Z-score,[2]; [12],0.0935 ± 0.19
same,promoter activity interaction Z-score,[2]; [13],0.195 ± 0.062
same,promoter activity interaction Z-score,[2]; [14],-0.187 ± 0.36
same,promoter activity interaction Z-score,[2]; [15],0.65 ± 0.19
same,promoter activity interaction Z-score,[2]; [16],0.105 ± 0.032
same,promoter activity interaction Z-score,[2]; [17],0.115 ± 0.16
same,promoter activity interaction Z-score,[2]; [18],-0.238 ± 0.43
same,promoter activity interaction Z-score,[2]; [19],0.41 ± 0.066
same,promoter activity interaction Z-score,[2]; [20],-0.0581 ± 0.06
same,promoter activity interaction Z-score,[2]; [21],-0.1466 ± 0.00035
same,promoter activity interaction Z-score,[2]; [22],-0.0743 ± 0.052
same,promoter activity interaction Z-score,[3]; [7],-0.365 ± 0.11
same,promoter activity interaction Z-score,[3]; [8],-1.14 ± 0.89
same,promoter activity interaction Z-score,[3]; [9],-0.51 ± 0.49
same,promoter activity interaction Z-score,[3]; [10],-0.279 ± 0.15
same,promoter activity interaction Z-score,[3]; [11],-0.296 ± 0.077
same,promoter activity interaction Z-score,[3]; [12],-0.384 ± 0.03
same,promoter activity interaction Z-score,[3]; [13],-0.384 ± 0.42
same,promoter activity interaction Z-score,[3]; [14],-0.491 ± 0.42
same,promoter activity interaction Z-score,[3]; [15],0.443 ± 0.46
same,promoter activity interaction Z-score,[3]; [16],0.589 ± 0.067
same,promoter activity interaction Z-score,[3]; [17],0.355 ± 1.1
same,promoter activity interaction Z-score,[3]; [18],-0.599 ± 0.19
same,promoter activity interaction Z-score,[3]; [19],1.21 ± 0.48
same,promoter activity interaction Z-score,[3]; [20],1.56 ± 0.13
same,promoter activity interaction Z-score,[3]; [21],1.4 ± 0.93
same,promoter activity interaction Z-score,[3]; [22],1.09 ± 0.35
same,promoter activity interaction Z-score,[4]; [7],0.158 ± 0.075
same,promoter activity interaction Z-score,[4]; [8],0.0269 ± 0.54
same,promoter activity interaction Z-score,[4]; [9],0.215 ± 1.7
same,promoter activity interaction Z-score,[4]; [10],0.00204 ± 1.1
same,promoter activity interaction Z-score,[4]; [11],1.19 ± 0.91
same,promoter activity interaction Z-score,[4]; [12],-0.42 ± 0.62
same,promoter activity interaction Z-score,[4]; [13],-0.201 ± 0.23
same,promoter activity interaction Z-score,[4]; [14],0.308 ± 0.86
same,promoter activity interaction Z-score,[4]; [15],1.4 ± 0.44
same,promoter activity interaction Z-score,[4]; [16],1.73 ± 0.022
same,promoter activity interaction Z-score,[4]; [17],0.608 ± 0.43
same,promoter activity interaction Z-score,[4]; [18],-0.00665 ± 0.6
same,promoter activity interaction Z-score,[4]; [19],1.1 ± 0.18
same,promoter activity interaction Z-score,[4]; [20],2.29 ± 0.91
same,promoter activity interaction Z-score,[4]; [21],0.783 ± 1.4
same,promoter activity interaction Z-score,[4]; [22],1.05 ± 0.94
same,promoter activity interaction Z-score,[5]; [7],-0.18 ± 0.32
same,promoter activity interaction Z-score,[5]; [8],-0.165 ± 0.065
same,promoter activity interaction Z-score,[5]; [9],0.0441 ± 0.32
same,promoter activity interaction Z-score,[5]; [10],-0.273 ± 0.25
same,promoter activity interaction Z-score,[5]; [11],-0.187 ± 0.26
same,promoter activity interaction Z-score,[5]; [12],-0.0917 ± 0.18
same,promoter activity interaction Z-score,[5]; [13],-0.138 ± 0.19
same,promoter activity interaction Z-score,[5]; [14],-0.142 ± 0.42
same,promoter activity interaction Z-score,[5]; [15],0.17 ± 0.18
same,promoter activity interaction Z-score,[5]; [16],-0.0904 ± 0.16
same,promoter activity interaction Z-score,[5]; [17],-0.00688 ± 0.12
same,promoter activity interaction Z-score,[5]; [18],-0.0619 ± 0.28
same,promoter activity interaction Z-score,[5]; [19],-0.0451 ± 0.043
same,promoter activity interaction Z-score,[5]; [20],-0.359 ± 0.078
same,promoter activity interaction Z-score,[5]; [21],-0.361 ± 0.061
same,promoter activity interaction Z-score,[5]; [22],-0.0524 ± 0.36
same,promoter activity interaction Z-score,[6]; [7],0.46 ± 1.1
same,promoter activity interaction Z-score,[6]; [8],-0.252 ± 0.52
same,promoter activity interaction Z-score,[6]; [9],1.67 ± 0.9
same,promoter activity interaction Z-score,[6]; [10],0.403 ± 0.82
same,promoter activity interaction Z-score,[6]; [11],0.842 ± 0.79
same,promoter activity interaction Z-score,[6]; [12],0.112 ± 0.0026
same,promoter activity interaction Z-score,[6]; [13],1.38 ± 0.88
same,promoter activity interaction Z-score,[6]; [14],0.773 ± 0.7
same,promoter activity interaction Z-score,[6]; [15],1.44 ± 0.11
same,promoter activity interaction Z-score,[6]; [16],0.195 ± 0.35
same,promoter activity interaction Z-score,[6]; [17],0.654 ± 0.3
same,promoter activity interaction Z-score,[6]; [18],0.501 ± 1.5
same,promoter activity interaction Z-score,[6]; [19],0.0187 ± 0.66
same,promoter activity interaction Z-score,[6]; [20],-0.769 ± 0.041
same,promoter activity interaction Z-score,[6]; [21],-0.237 ± 0.19
same,promoter activity interaction Z-score,[6]; [22],-0.139 ± 0.8
NC(N)=S [Thiourea],promoter activity interaction Z-score,[1]; [23],-0.187 ± 0.18
same,promoter activity interaction Z-score,[1]; [24],-0.399 ± 0.26
same,promoter activity interaction Z-score,[1]; [25],-0.36 ± 0.23
same,promoter activity interaction Z-score,[1]; [26],-0.569 ± 0.35
same,promoter activity interaction Z-score,[1]; [27],-0.18 ± 0.14
same,promoter activity interaction Z-score,[1]; [28],0.241 ± 0.33
same,promoter activity interaction Z-score,[1]; [29],0.0155 ± 0.17
same,promoter activity interaction Z-score,[1]; [30],-0.239 ± 0.4
same,promoter activity interaction Z-score,[1]; [31],-0.0387 ± 0.081
same,promoter activity interaction Z-score,[1]; [32],-0.48 ± 0.68
same,promoter activity interaction Z-score,[1]; [33],-0.186 ± 0.13
same,promoter activity interaction Z-score,[1]; [34],-0.351 ± 0.079
same,promoter activity interaction Z-score,[1]; [35],-0.113 ± 0.22
same,promoter activity interaction Z-score,[1]; [36],-0.12 ± 0.22
same,promoter activity interaction Z-score,"[1]; 38.1 µg/ml, genetic background: Δrob",0.24 ± 0.064
same,promoter activity interaction Z-score,"[1]; 38.1 µg/ml, genetic background: ΔsoxS",-0.0892 ± 0.19
same,promoter activity interaction Z-score,[2]; [23],-0.235 ± 0.23
same,promoter activity interaction Z-score,[2]; [24],-0.0756 ± 0.059
same,promoter activity interaction Z-score,[2]; [25],-0.0669 ± 0.076
same,promoter activity interaction Z-score,[2]; [26],-0.189 ± 0.15
same,promoter activity interaction Z-score,[2]; [27],0.261 ± 0.46
same,promoter activity interaction Z-score,[2]; [28],-0.0468 ± 0.13
same,promoter activity interaction Z-score,[2]; [29],-0.0323 ± 0.16
same,promoter activity interaction Z-score,[2]; [30],0.0238 ± 0.19
same,promoter activity interaction Z-score,[2]; [31],-0.293 ± 0.083
same,promoter activity interaction Z-score,[2]; [32],-0.144 ± 0.073
same,promoter activity interaction Z-score,[2]; [33],-0.0798 ± 0.19
same,promoter activity interaction Z-score,[2]; [34],-0.203 ± 0.18
same,promoter activity interaction Z-score,[2]; [35],-0.442 ± 0.33
same,promoter activity interaction Z-score,[2]; [36],-0.164 ± 0.059
